# High-throughput results from PubChem BioAssay.
# A selection: hits, their analogues and other compounds. The true share with any hit is near 8.7%.
# Vaccinia Venus = inhibitors of vaccinia virus (Venus reporter); Vaccinia virus Venus reporter expression, fluorescence; Potency, µM (top dose mostly 36.5 µM), inactives show top-dose activity change, negative = inhibition, actives largely listed as inhibitors; 330,000 tested, 0.46% active; calls by dose curve; tested in A549 cells; note: nearly all actives have a fitted effect of over 30% in size
# Vaccinia mCherry = inhibitors of vaccinia virus infection (mCherry reporter signal) | Vaccinia virus mCherry reporter infection, fluorescence | Potency, µM (doses to about 36.5 µM), for inactives: at the top dose activity change, negative = inhibition, actives largely listed as inhibitors | 310,000 tested, 0.63% active; calls by dose curve; tested in A549 cells; note: nearly all actives have a fitted effect of over 35% in size
# Pf growth 48h = inhibits P. falciparum growth in the first generation, 48 h. P. falciparum luciferase growth in erythrocytes, 48 h. Potency, µM (doses to about 28.7 µM), without a hit: at the top dose activity change, negative = inhibition, most hits filed as inhibitors. 310,000 tested, 5.9% active. AID 504832
#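 Compounds are pin-transferred into medium, infected erythrocytes (2% hematocrit, 0.1% parasitemia final) are added, and plates sit one parasite generation at 37 C in 5% CO2. Detection reagent is then added and luminescence measured.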
# AMA1 RON2 block = inhibitors of Plasmodium falciparum AMA1-RON2 interaction. AlphaScreen AMA1-biotinylated RON2 peptide binding. Potency, µM (titrated, usually from 58.2 µM), without a hit: at the highest dose activity change, negative = inhibition, actives largely listed as inhibitors. 360,000 tested, 0.2% active;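 note: 0% = vehicle wells and -100% = peptide control; nearly all actives have a fitted effect of over 45% in size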
#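 AMA1 (3D7) with his tag at 25 nM final met compounds first, then biotinylated RON2 peptide at 25 nM; detection used donor plus acceptor beads, 10 µg/mL apiece, read by AlphaScreen after 30 min at room temperature.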
# Pf growth 96h = P. falciparum growth inhibition at 96 hours. P. falciparum luciferase reporter growth, 96 h. Potency, µM (titrated, usually from 28.7 µM), for inactives: at the top dose activity change, negative = inhibition, usual class: inhibitors. 320,000 tested, 6.9% active. AID 504834
#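 Two parasite generations (96 h, 37 C, 5% CO2) of compound exposure in infected erythrocytes (0.05% parasitemia, 2% hematocrit). Luciferase-reporter P. falciparum; decreased luminescence indicates inhibited growth, aimed at apicoplast-acting delayed death.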
# * hit, by the source's call; i = inactive; ? = inconclusive; / = not tested or not shown; [ ] = dose if it differs, or a comment. Unless noted, calls come from the whole dose curve; as a rule, active = well fitted curve in the direction sought with a large enough effect; inconclusive = small, poorly fitted or top-dose-only effect, or another doubt; inactive = no such curve, though single readings can be large; an effect the other way counts as inactive or inconclusive. Unless noted, % is set by controls: 0 for no effect and ±100 for the full control effect; potency is the fitted concentration of half-maximal effect.
SMILES,Vaccinia Venus,Vaccinia mCherry,Pf growth 48h,AMA1 RON2 block,Pf growth 96h
CCOC(=O)c1ccc(NC(=O)COc2ccc(S(=O)(=O)NC(C)CC)cc2)cc1 (stereo not given),/,/,?,1.5%,10.4µM*
Cc1cc(C)n(-c2nc(C)c(C)c(=O)n2CC(=O)Nc2ccc(OC(F)(F)F)cc2)n1,-3.0%[7.34 µM],-11.8%[7.34 µM],/,/,/
COc1ccc(NC(=O)c2ccc(S(=O)(=O)N3CCCCCC3)cc2)c(OC)c1,-11.7%,i,73.6%,-20.2%,13.1µM*
Cc1ccc(CN=Cc2[nH]c3ccc(Br)c(Cl)c3c2O)cc1,16.6%,-13.9%,3.29µM*,-2.3%,/
COc1ccc(S(=O)(=O)N2CCN(Cc3nc4ccc(C)cc4o3)CC2)cc1OC,1.3%,-5.9%,/,/,/
O=C1NC(=O)[C@]2(Cc3ccccc3N3CCN(c4ccccc4)CC32)C(=O)N1Cc1ccccc1 (stereo not given in full),/,/,?,-20.0%,9.28µM*
C#CCOCCOCCOCCNc1nc(N2CCN(C(=O)[C@H]([C@@H](C)CC)n3cc(CCCN=C(N)N)nn3)CC2)nc(N2CCN(C(=O)[C@H](CCCCN)n3cc(CCCC)nn3)CC2)n1,-14.4%,i,?,-11.1%,11.7µM*
CCOCCc1nn2c(=O)cc(COC(=O)c3ccccc3NC(=O)c3cccs3)nc2s1,-4.5%,-2.0%,/,/,/
Cc1cccnc1C(NC(=O)C1CCN(Cc2cn(C)c3ccccc23)CC1)c1ccc(Cl)cc1 (stereo not given),11.2µM*,14.1µM*,/,-14.3%,/
CCCS(=O)(=O)N1CC(=O)N(c2ccc(C)c(Cl)c2)C(C)(C(=O)NC2CCCCCC2)C1 (stereo not given),-6.6%,i,/,/,/
COc1ccc(NC(=O)c2cccc(S(=O)(=O)N3CCCCC3)c2)c(OC)c1,-3.1%,-26.2%,-1.9%,-3.8%,2.94µM*
CN(Cc1ccccc1)C(=O)c1ccc(CSc2nc3cccnc3n2Cc2ccccc2F)cc1,-7.4%,-14.8%,/,/,/
COc1ccccc1OCC(=O)Nc1ccc(S(=O)(=O)N2CCCC2)cc1,-6.4%,13.7%,-19.8%,-7.2%,13.4%
CC(=O)/C=C/c1ccccc1,-4.9%,i,/,7.8%,/
Cc1ccc2c(=O)c(C(=O)c3cccc(Cl)c3)cn(CC(=O)Nc3ccc4c(c3)OCCO4)c2n1,-5.0%,-24.9%,/,/,/
C#CCOCCOCCOCCNc1nc(N2CCN(C(=O)Cn3cc(CCCCN)nn3)CC2)nc(N2CCN(C(=O)Cn3cc(CCCN=C(N)N)nn3)CC2)n1,-1.0%,-17.1%,?,3.2%,0.828µM*
COc1ccc(CN=Cc2c(O)[nH]c3ccccc23)cc1,-7.5%,-23.2%,30.7%,-10.8%,1.5%
COCCCNc1nc2c(-c3ccc(Cl)cc3)nnn2c2ccccc12,-1.7%,-14.5%,-0.6%,14.6%,11.7µM*
Cc1ccc(OCc2cc(C(=O)NC3CCCCC3)no2)cn1,/,/,16.7%,-2.6%,13.1µM*
COc1ccc(OC)c(CNc2ncc(-c3cccc([N+](=O)[O-])c3)n2C)c1,/,/,-11.4%,14.1µM*,189.6%
CC(C)c1ccc(/C=C/C(=O)NCCCc2ccccc2)cc1,-7.2%,-14.9%,-2.4%,-6.3%,46.0%
CN(C(=S)Nc1ccccc1F)C1(c2ccccc2Cl)CCCCC1=O (stereo not given),/,/,10.4µM*,-4.4%,?
NC(=S)NC(=O)/C=C/c1ccccc1,?,?,32.7%,-3.2%,2.08µM*
CCN(c1ccccc1)S(=O)(=O)c1ccc(NC(=O)c2cc(=O)c3c(C)cc(C)cc3o2)cc1,-12.8%,15.9%,/,/,/
CCOC(=O)c1ccc(NC(=O)CN2C(=O)c3cccnc3Oc3ccc(Cl)cc32)cc1,7.0%,-8.0%,/,/,/
SMILES,Vaccinia Venus,Vaccinia mCherry,Pf growth 48h,AMA1 RON2 block,Pf growth 96h
CC[N+](C)(CC)CCOC(=O)C(O)(c1ccccc1)c1ccccc1,/,/,-5.1%,/,3.1%
COC(=O)C1=C(c2ccccc2OCc2ccccc2)C[C@@H]2CC[C@H]1N2C(=O)NCCOc1ccc(OC)cc1,?,?,9.28µM*,?,1.31µM*
O=C(CN1CCCCC1)Nc1ccccc1NC(=O)CN1CCCCC1,-7.6%,-11.4%,1.5%,39.9%,63.3%
O=C(NC(Cc1ccccc1)C(=O)O)C1CCCCC1 (stereo not given),-8.3%,-7.5%,2.8%,4.3%,10.4µM*
CC(C)(C)NC(=O)Cn1c(SCC(N)=O)nc2ccccc21,/,/,-3.7%,0.6%,-17.2%
O=C(/C=C/c1ccccc1)NCCCNC(=O)/C=C/c1ccccc1,6.2%,16.2%,?,3.0%,8.28µM*
CC(=O)[C@H]1CC[C@H]2[C@@H]3CCC4=CC(=O)CC[C@]4(C)[C@H]3CC[C@]12C,-27.7%,-11.5%,?,-2.1%,10.4µM*
Clc1ncnc2scc(-c3ccccc3)c12,-9.0%,-22.0%,?,2.9%,?
Cc1cccc(NC(=S)N(C)C2(c3ccccc3Cl)CCCCC2=O)c1 (stereo not given),/,/,?,-7.9%,/
Cc1ccc2ncc(C)c(/C=C/c3ccc(N(C)C)cc3)c2c1,-17.4%,-25.7%,/,/,/
COC(=O)C1=C(c2ccccc2OCc2ccccc2)C[C@@H]2CC[C@H]1N2C(=O)NCCCOC(C)C,-11.6%,i,?,-0.9%,5.22µM*
CN(C(=O)C1=CC(c2ccc3c(c2)OCO3)=NS(=O)(=O)N1C)c1ccccc1,6.8%,-2.0%,/,/,/
CN(C)CC(C(=O)c1ccccc1)c1ccccc1 (stereo not given),10µM*,14.1µM*,?,-13.8%,/
Oc1c(C=NCc2ccc(F)cc2)[nH]c2ccc(Br)c(Cl)c12,/,/,2.62µM*,/,/
CC1=NN(/C(=N\c2nnc(C)s2)Nc2ccc(C(C)(C)C)cc2)[C@H](c2ccc(C)cc2)S1,/,/,4.15µM*,4.6%,6.57µM*
CC(C)(C)NC(=S)N1CCn2cccc2C1c1cccnc1 (stereo not given),-0.9%,i,4.0%,2.7%,9.28µM*
O=C(COc1cccc(C(F)(F)F)c1)Nc1ccc(S(=O)(=O)N2CCCCC2)cc1,-17.4%,-28.1%,?,-9.2%,9.28µM*
CCCNC(=O)/C=C/c1ccc(C(C)C)cc1,-17.3%,-12.3%,?,-5.9%,13.1µM*
Cc1cccc(NC(=O)CN(C)S(=O)(=O)c2ccc3c(c2)c(=O)n(C)c(=O)n3C)c1C,-4.9%,-14.1%,/,/,/
NC1=NC[C@@H](Cc2ccc(O)cc2)N1CCc1cccc(F)c1,-12.6%,-2.3%,10.4µM*,-2.3%,1.85µM*
COc1cc(-c2cccc(Cl)c2)cc2c1OCCN(C(=O)CCn1ccc(C)n1)C2,-7.4%,-25.4%,/,/,/
Cc1cc(NCCCO)n2c(nc3ccccc32)c1C#N,5.0%,i,10.4µM*,11.5%,?
C#CCOCCOCCOCCNc1nc(N2CCN(C(=O)[C@H]([C@@H](C)O)n3cc(CCCCN)nn3)CC2)nc(N2CCN(C(=O)[C@H](CCCCN)n3cc(CCCC)nn3)CC2)n1,-15.6%,i,?,-1.3%,56.9%
COC(=O)C1=C(c2ccccc2OCc2ccccc2)C[C@@H]2CC[C@H]1N2C(=O)NCCOc1ccccc1,?,-5.2%,11.7µM*,-2.8%,?
COC(=O)[C@@H](NCc1cccc(CN([C@H](C(=O)OC)C(C)C)S(C)(=O)=O)c1)C(C)C,-10.3%,i,?,14.3%,14.7µM*
Cc1ccc(NC(=O)CCSc2nnc(C)s2)cc1,/,/,15.3%,-9.6%,-0.8%
COc1ccc(-c2noc(CN(C(=O)c3ccc(C)cc3C)C(C)C)n2)cc1,-0.4%,1.4%,/,/,/
O=C(/C=N\O)NCCCNCc1ccccc1,-14.1%,-3.9%,-5.3%,22.5%,5.86µM*
O=C(CNc1cc(S(=O)(=O)N2CCOCC2)ccc1N1CCOCC1)Nc1cccc(C(F)(F)F)c1,2.1%,i,/,18.6%,/
COc1ccccc1NC(=O)c1cccc(S(=O)(=O)N2CCN(c3ccccc3)CC2)c1,/,/,?,-4.0%,?
